# From PubChem BioAssay AID1851 (National Center for Advancing Translational Sciences (NCATS), 2009)
# Where “and” joins values, the source holds several entries; their conditions need not be identical. Equal entries are not always repeated. The campaign covered roughly 16,000 compounds. About 2,600 (16%) were called active. Another 20% or so got no clear call; they are omitted. Only a sample is shown. Values without a mark were called inactive. Calls follow the shape of the dose curve; as a rule, active = well fitted curve in the direction sought with a large enough effect; inconclusive = small, poorly fitted or top-dose-only effect, or effect the other way; inactive = no such curve, though single readings can be large or run the other way.
# Biological target: Cytochrome P450 2D6 (Homo sapiens) (UniProt P10635)
# Assay: Cytochrome panel assay with activity outcomes
# Conditions: recombinant CYP, pro-luciferin dealkylation, luminescence, p450-cyp2d6; series mostly up to 57.1 µM; activity, negative = inhibition: at the top concentration
# % is scaled to controls: 0 for no effect and ±100 for the full control effect.
# Cytochrome P450 2D6 (Homo sapiens), sequence (P10635 whole entry, looked up): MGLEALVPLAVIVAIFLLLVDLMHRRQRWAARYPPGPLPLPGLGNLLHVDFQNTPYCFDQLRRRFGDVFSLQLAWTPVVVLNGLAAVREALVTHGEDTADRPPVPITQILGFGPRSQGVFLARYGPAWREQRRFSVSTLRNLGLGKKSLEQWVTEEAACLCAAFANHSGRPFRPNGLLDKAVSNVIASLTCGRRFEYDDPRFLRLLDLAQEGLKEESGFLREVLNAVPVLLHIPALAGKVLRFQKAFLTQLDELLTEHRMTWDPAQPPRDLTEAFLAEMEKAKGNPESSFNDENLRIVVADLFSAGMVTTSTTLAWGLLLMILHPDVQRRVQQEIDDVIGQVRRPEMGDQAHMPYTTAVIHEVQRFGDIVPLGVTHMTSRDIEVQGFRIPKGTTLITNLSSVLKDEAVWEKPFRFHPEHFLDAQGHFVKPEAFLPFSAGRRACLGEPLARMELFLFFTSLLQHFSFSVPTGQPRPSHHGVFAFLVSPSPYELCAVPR
SMILES,"activity, negative = inhibition",AC50
COc1ccc(Br)c2c1C[C@H](C(=O)O)CC2,7.4% [at 11.4 µM],–
COC(=O)c1cc(C(=O)c2ccc(Cl)cc2Cl)cn1C,9.82%,–
COc1ccccc1CNc1ncnc2ccc(-c3ccoc3)cc12,–,3.16 µM (active)
Cn1c(C(=O)O)c(CC(=O)NCc2cccnc2)c2ccccc21,20.8%,–
C[C@@H](C1=C(CCN(C)C)Cc2ccccc21)c1ccccn1,–,12.6 µM (active)
O=C(NCc1ccc(F)cc1)C1CCN(S(=O)(=O)N2CCCCC2)CC1,-7.67%,–
CC(=O)Nc1c(C(=O)N2CCOCC2)cnn1-c1ccc(C)c(C)c1,5.39%,–
COc1ccccc1-c1nc(NCc2ccccc2)c2ccccc2n1,–,1.58 µM (active)
CSc1nc2ccc3nc(NC(=O)c4cccs4)sc3c2s1,-24.7%,–
CN1CCC(=C2c3ccccc3CC(=O)c3sccc32)CC1,–,7.94 µM (active) and 3.16 µM (active) and 5.01 µM (active)
O=C(O)[C@@H](O)[C@@H](O)[C@@H](O)[C@@H](O)c1nc2ccccc2s1,-1.94% [at 11.4 µM],–
C=CCNC(=O)C1CCN(S(=O)(=O)CC)CC1,-8.48%,–
CS(=O)(=O)N1CCC2(CC1)CN(c1ccccc1)C2,–,1.26 µM (active)
COC(=O)c1nn(-c2cccc(C(F)(F)F)c2)c(=O)cc1Sc1ccccn1,7.99%,–
O=C1NCCCC1C(=O)Nc1ccccc1C(F)(F)F (stereo not drawn),-13.4%,–
Cc1noc(C)c1C(=O)N1CCC2(CC1)CN(c1ccccc1)C2,-7.99%,–
O=C(CCCNS(=O)(=O)c1cccc2nsnc12)NCCc1ccccc1,–,14.1 µM (active)
CCN1/C(=C/c2ccc3cccc(C)c3[n+]2CC)Sc2ccccc21,–,0.0708 µM (active)
CN(C)Cc1ccccc1-c1ccc2ncnc(NC3CCNCC3)c2c1,–,10 µM (active)
CCOc1cccc(/C(O)=C2/C(=O)C(=O)N(Cc3ccco3)C2c2ccncc2)c1 (stereo not drawn),-8.05%,–
COc1ccc(/C=N/n2c(C)nnc2C)c(OC)c1,-1.27%,–
CC(C)(CO)[C@H](O)C(=O)NCCCO,2.25% [at 25.6 µM],–
CN(C)c1ccc(/C=N\NC(=O)c2cnc3ccccc3c2)cc1,5.04% [at 11.4 µM],–

SMILES,"activity, negative = inhibition",AC50
COc1ccc2c(c1)C(c1ccc([N+](=O)[O-])cc1)=NNC(c1ccco1)=N2,–,11.2 µM (active)
Cc1cc(=O)oc(C)c1C(=O)NCc1cccnc1,-3.68%,–
NC(N)=N/N=C\c1ccc(C2CCNCC2)cc1,-11% [at 11.4 µM],–
Cc1cnc(CNc2ncncc2-c2c(C)noc2C)cn1,-3.29%,–
COC(=O)C1=C(NC(=O)c2cccs2)CCS1,12.9%,–
CCN(CC)c1ccc(SS(=O)(=O)O)cc1,-13%,–
CN(C(=S)NC(=O)c1ccccc1Br)C1CCCCC1,-19%,–
CC(=O)Nc1ccc2c(c1)OCCOCCOc1cc(NC(C)=O)ccc1OCCOCCOCCO2,-24.6%,–
FC(F)(F)c1ccccc1-c1ccc2ncnc(NCc3cccs3)c2c1,–,10 µM (active)
CCCCn1nc2cc(C(=O)NCC3CC3)ccc2c1OCC,-8.25%,–
CNS(=O)(=O)c1ccccc1C(=N)c1ccccc1,19.2% [at 11.4 µM],–
O=[N+]([O-])c1cccc2cn[nH]c12,10.6%,–
O=c1ccc(NS(=O)(=O)c2ccccc2)cn1Cc1ccc(Cl)c(Cl)c1,–,14.1 µM (active)
O=C(N/N=C(\c1ccccc1)c1cccnc1)C(O)(c1ccccc1)c1ccccc1,-25.7%,–
Cc1ccc(NC(=O)CN2C(=O)S/C(=C\c3cccn3C)C2=O)cc1,22%,–
CC(=O)c1ccc(OC(=O)C2c3ccccc3Oc3ccccc32)cc1,6.3%,–
CSc1ncnc2c1ncn2[C@@H]1O[C@@H](CO)[C@H](O)O[C@@H]1O,14.1% [at 11.4 µM],–
Cn1c(-c2ccc(F)cc2)cnc1NCc1cccc(F)c1,–,0.0562 µM (active)
O=C(CO)N/N=C/c1ccccc1F,27.7%,–
Cc1ccc(C)c(-c2nn(-c3cc(N4CCN(CCO)CC4)ccc3[N+](=O)[O-])c(=O)c3ccccc23)c1,-4.67%,–
Nc1cc(=O)nc(SCC(=O)Nc2cccc3ccccc23)n1CCc1ccccc1,-26.3%,–
O=C(CSc1ncnc2nc[nH]c12)c1ccccc1,-6.92% [at 11.4 µM],–
CCOc1ccc(N(C(C)C(=O)N/N=C(\C)c2cccc(NC(=O)c3ccccc3)c2)S(C)(=O)=O)cc1 (stereo not drawn),-2.54%,–

SMILES,"activity, negative = inhibition",AC50
CN1CCCCC1=NCCCn1cnc2c1c(=O)n(C)c(=O)n2C,5.89%,–
Cc1cc(SCC(=O)c2cccs2)nc2c(C)cccc12,-6.27%,–
CCOC(=O)c1sc2c(c1C)c(=O)c(C(=O)OCC)cn2CC,2.44%,–
CCN(CC)S(=O)(=O)c1ccc(NC(=O)COC(=O)c2ccc(Br)o2)cc1,–,3.16 µM (active)
COc1cccc(Nc2ncc3nc(-c4ccc(F)cc4)c(=O)n(C)c3n2)c1,-1.2%,–
Cc1ccc2nc(N3CCN(S(=O)(=O)c4ccc5c(c4)OCCO5)CC3)c(C#N)cc2c1,-8.49%,–
CC(=O)NNc1cccc(Cl)n1,-5.21%,–
COc1ccccc1NC(=O)N1CCCC1C(=O)NCc1ccc2c(c1)OCO2 (stereo not drawn),–,14.1 µM (active)
Cc1cc(NC(=O)c2c([N+](=O)[O-])c(C)nn2C)no1,16.4%,–
Cn1nc(-c2ccccc2)c(C(=O)Nc2ccc(Cl)cc2)c1Cl,18.7%,–
NC(=O)C1(NC(=O)[C@@H]2CC3(CC(c4cccc(NC(=O)c5cc([N+](=O)[O-])cc([N+](=O)[O-])c5)c4)=NO3)CN2C(=O)c2ccccc2)CC1 (stereo partly drawn),–,15.8 µM (active)
O=C(Nc1cccc([N+](=O)[O-])c1)c1ccc(CSc2ccccc2)cc1,-4.86%,–
O=C1N=C2SCCN2/C1=C\c1c(Cl)cccc1Cl,-4.25%,–
Cc1ccc(S(=O)(=O)NC(=O)CSc2nc3ccccc3s2)cc1,-17.9%,–
O=C(c1cnccn1)N1CCC2(CC1)CCN(c1ccccc1)CC2,-5.31%,–
Cc1cc(/C=C(/C#N)C(=O)Nc2ccccc2)c(C)n1-c1cccnc1,3.42%,–
O=C1Nc2ccccc2Nc2ncccc21,15.5%,–
CC1CCN(C(=O)C2CCN(S(=O)(=O)c3cccc4nonc34)CC2)CC1,-14.6%,–
CCOC(=O)N1CCC(NC(=O)C2CCN(S(=O)(=O)N3CCCC3)CC2)CC1,8.93%,–
CC(C)C[C@H](NC(=O)N1CCCCCC1)C(=O)N[C@H](Cc1cn(C)c2ccccc12)C(=O)N[C@H](Cc1ccccn1)C(=O)O,-13.8%,–
N#Cc1cc(-c2ccc(Cl)cc2)cnc1Sc1ccc(F)cc1,12.5%,–
CC[C@@]1(O)C(=O)COc2c1cc1n(c2=O)Cc2c-1nc1cccc(C(C)C)c1c2[Si](C)(C)C,-5.56%,–
